Measurements taken from the supplement of paper PMC10849652.
Of roughly 8,800 targets only a part is listed; those with a hit were picked by preference. About 0.5% of all pairs of compound and target were hits.

Key:
Test in all cases: log2 fold change, soluble protein after heating vs DMSO (PISA); higher = thermal stabilisation; K562 lysate, 10 uM; active = over 0.2 and 3.5 SD of the protein, either way, in both replicates (recomputed)
nilotinib = compound: Cc1cn(-c2cc(NC(=O)c3ccc(C)c(Nc4nccc(-c5cccnc5)n4)c3)cc(C(F)(F)F)c2)cn1 [nilotinib]
Summary of the method: (§1)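 Values give the log-two fold change in thermal stability against solvent controls, from duplicates. Crude K562 extract at 1 mg/mL protein, made by dounce homogenisation in PBS pH 7.4 with 1 mM MgCl2, was treated with 10 μM compound for 30 min. After 3 min heating across 48°C-58°C, aliquots were pooled, adjusted to 0.5% NP-40 at 4°C and centrifuged at 21,000xg for 90 min. The supernatant was measured by TMTpro 16plex LC-MS/MS with channel sums equalised.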

[1] = compound: Cc1nc(Nc2n[nH]c3c2CN(C(=O)N[C@H](CN(C)C)c2ccccc2)C3(C)C)c2sccc2n1
Summary of the method: as §1

dasatinib = compound: Cc1nc(Nc2ncc(C(=O)Nc3c(C)cccc3Cl)s2)cc(N2CCN(CCO)CC2)n1 [dasatinib]
Summary of the method: as §1

[2] = compound: Cc1ncc(-c2ccnc(Nc3ccc(S(C)(=O)=O)cc3)n2)n1C(C)C
Summary of the method: as §1

[3] = compound: Cn1cc(-c2ccc3c(c2)CCN3C(=O)Cc2cccc(C(F)(F)F)c2)c2c(N)ncnc21
Summary of the method: as §1

quisinostat = compound: Cn1cc(CNCC2CCN(c3ncc(C(=O)NO)cn3)CC2)c2ccccc21 [quisinostat]
Summary of the method: as §1

tipifarnib = compound: Cn1cncc1[C@@](N)(c1ccc(Cl)cc1)c1ccc2c(c1)c(-c1cccc(Cl)c1)cc(=O)n2C [tipifarnib]
Summary of the method: as §1

[4] = compound: NC(=O)Nc1cc(-c2cccc(F)c2)sc1C(=O)N[C@H]1CCCNC1
Summary of the method: as §1

[5] = compound: NC(=O)c1cnc(N[C@@H]2CCCC[C@@H]2N)nc1Nc1cccc(-n2nccn2)c1
Summary of the method: as §1

[6] = compound: NC1(c2ccc(-c3nc4ccn5c(=O)[nH]nc5c4cc3-c3ccccc3)cc2)CCC1
Summary of the method: as §1

[7] = compound: NCC(=O)Nc1ccc(-n2nc(C(F)(F)F)cc2-c2ccc3c(ccc4ccccc43)c2)cc1
Summary of the method: as §1

vorinostat = compound: O=C(CCCCCCC(=O)Nc1ccccc1)NO [vorinostat]
Summary of the method: as §1

silmitasertib = compound: O=C(O)c1ccc2c(c1)nc(Nc1cccc(Cl)c1)c1ccncc12 [silmitasertib]
Summary of the method: as §1

[8] = compound: O=C1NC(=O)C(c2cnc3ccccn23)=C1c1cn2c3c(cc(F)cc13)CN(C(=O)N1CCCCC1)CC2
Summary of the method: as §1

entospletinib = compound: c1cn2cc(-c3ccc4cn[nH]c4c3)nc(Nc3ccc(N4CCOCC4)cc3)c2n1 [entospletinib]
Summary of the method: as §1

Measured: log2 fold change

PFAS (UniProt O15067)
Sequence of UniProt O15067 (O15067 whole entry, looked up): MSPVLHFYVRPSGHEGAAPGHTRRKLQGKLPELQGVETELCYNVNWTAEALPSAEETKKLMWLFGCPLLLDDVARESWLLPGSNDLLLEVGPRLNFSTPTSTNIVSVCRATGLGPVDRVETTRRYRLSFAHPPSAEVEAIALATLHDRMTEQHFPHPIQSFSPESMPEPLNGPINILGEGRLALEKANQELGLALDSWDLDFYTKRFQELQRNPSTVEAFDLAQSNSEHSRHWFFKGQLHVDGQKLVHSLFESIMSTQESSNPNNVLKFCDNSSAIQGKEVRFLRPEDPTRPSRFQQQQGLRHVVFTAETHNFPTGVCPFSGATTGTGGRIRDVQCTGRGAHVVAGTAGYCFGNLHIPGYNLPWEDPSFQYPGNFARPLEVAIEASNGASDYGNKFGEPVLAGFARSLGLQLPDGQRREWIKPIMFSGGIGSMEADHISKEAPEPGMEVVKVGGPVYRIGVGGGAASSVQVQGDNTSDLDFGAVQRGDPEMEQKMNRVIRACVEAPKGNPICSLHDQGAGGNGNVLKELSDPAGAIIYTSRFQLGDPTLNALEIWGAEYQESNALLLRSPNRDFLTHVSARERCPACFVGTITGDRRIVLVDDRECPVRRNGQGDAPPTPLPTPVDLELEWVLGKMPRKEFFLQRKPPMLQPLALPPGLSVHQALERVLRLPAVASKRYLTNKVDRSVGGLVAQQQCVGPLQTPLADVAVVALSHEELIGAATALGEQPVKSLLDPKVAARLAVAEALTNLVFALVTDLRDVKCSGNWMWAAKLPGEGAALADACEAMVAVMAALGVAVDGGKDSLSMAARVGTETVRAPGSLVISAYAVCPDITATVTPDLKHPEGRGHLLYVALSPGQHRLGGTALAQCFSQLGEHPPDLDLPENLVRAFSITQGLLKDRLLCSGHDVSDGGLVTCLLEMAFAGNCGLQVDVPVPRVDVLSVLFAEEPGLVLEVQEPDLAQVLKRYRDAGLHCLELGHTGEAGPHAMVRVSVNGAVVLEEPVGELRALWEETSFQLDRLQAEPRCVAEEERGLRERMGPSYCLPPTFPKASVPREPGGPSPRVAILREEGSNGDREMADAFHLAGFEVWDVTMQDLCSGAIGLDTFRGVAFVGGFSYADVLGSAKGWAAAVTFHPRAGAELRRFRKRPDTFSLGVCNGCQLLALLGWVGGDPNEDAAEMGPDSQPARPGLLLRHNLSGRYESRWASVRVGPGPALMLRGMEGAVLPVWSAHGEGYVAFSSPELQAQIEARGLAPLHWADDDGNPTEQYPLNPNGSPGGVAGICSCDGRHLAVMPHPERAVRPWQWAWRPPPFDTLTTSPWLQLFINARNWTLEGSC
inactive: nilotinib 0.015 | [1] -0.023 | dasatinib -0.031 | [2] -0.017 | [3] 0.008 | quisinostat -0.037 | tipifarnib 0.01 | [4] 0.01 | [5] 0.005 | [6] -0.009 | [7] 0.029 | silmitasertib 0.022 | [8] 0.031 | entospletinib 0.016
active: vorinostat -0.272

PHKG2 (UniProt P15735)
Sequence of UniProt P15735 (P15735 whole entry, looked up): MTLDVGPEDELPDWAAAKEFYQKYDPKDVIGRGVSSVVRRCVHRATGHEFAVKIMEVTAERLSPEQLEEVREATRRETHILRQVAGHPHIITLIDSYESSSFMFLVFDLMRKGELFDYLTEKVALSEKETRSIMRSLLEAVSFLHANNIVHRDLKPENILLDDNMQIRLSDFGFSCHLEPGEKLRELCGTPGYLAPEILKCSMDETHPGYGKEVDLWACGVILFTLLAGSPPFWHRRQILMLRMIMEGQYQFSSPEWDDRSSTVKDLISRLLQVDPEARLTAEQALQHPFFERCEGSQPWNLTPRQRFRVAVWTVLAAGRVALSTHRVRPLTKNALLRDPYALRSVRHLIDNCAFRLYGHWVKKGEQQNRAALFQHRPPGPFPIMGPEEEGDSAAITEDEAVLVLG
active: [1] 0.598 | [4] 0.979
inactive: nilotinib -0.022 | dasatinib -0.03 | [2] 0.046 | [3] 0.037 | quisinostat -0.069 | tipifarnib 0.038 | [5] -0.042 | [6] -0.073 | [7] -0.029 | vorinostat 0.013 | silmitasertib 0.008 | [8] -0.022 | entospletinib 0.026

PIR (UniProt O00625)
inactive: nilotinib 0.011 | [1] -0.011 | dasatinib 0.027 | [2] 0.012 | [3] 0.023 | quisinostat 0.011 | tipifarnib 0.005 | [4] 0.02 | [5] -0.009 | [6] -0.046 | [7] 0.015 | vorinostat 0.035 | silmitasertib -0.049 | [8] -0.013 | entospletinib -0.035

PGRMC1 (UniProt O00264)
Sequence of UniProt O00264 (O00264 whole entry, looked up): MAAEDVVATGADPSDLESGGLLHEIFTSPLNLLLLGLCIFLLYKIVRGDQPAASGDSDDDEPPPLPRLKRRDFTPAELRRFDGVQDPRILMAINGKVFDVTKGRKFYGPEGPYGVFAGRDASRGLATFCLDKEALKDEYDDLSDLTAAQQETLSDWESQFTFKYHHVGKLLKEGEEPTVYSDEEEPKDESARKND
inactive: nilotinib 0.028 | [1] 0.015 | dasatinib 0.026 | [2] -0.078 | [3] 0.012 | quisinostat 0.106 | tipifarnib 0.003 | [4] -0.059 | [5] 0.017 | [6] 0.056 | [7] -0.018 | vorinostat 0.113 | silmitasertib 0.017 | [8] 0.014 | entospletinib -0.02

PPP2R5C isoform 2 (UniProt Q13362)
active: quisinostat 0.347
inactive: nilotinib -0.028 | [1] 0.021 | dasatinib -0.02 | [2] -0.068 | [3] 0.028 | tipifarnib 0.028 | [4] -0.284 | [6] -0.051 | [7] -0.004 | vorinostat -0.12 | silmitasertib 0.015 | [8] 0.086

PHKA1 (UniProt P46020)
inactive: nilotinib -0.059 | [1] 0.14 | dasatinib -0.138 | [2] -0.007 | [3] 0.029 | quisinostat -0.072 | tipifarnib -0.021 | [5] 0.091 | [6] -0.053 | [7] 0.002 | silmitasertib 0.184 | [8] -0.001 | entospletinib -0.01
active: [4] 0.272 | vorinostat -0.223

PCYT1B (UniProt Q9Y5K3)
Sequence of UniProt Q9Y5K3 (Q9Y5K3 whole entry, looked up): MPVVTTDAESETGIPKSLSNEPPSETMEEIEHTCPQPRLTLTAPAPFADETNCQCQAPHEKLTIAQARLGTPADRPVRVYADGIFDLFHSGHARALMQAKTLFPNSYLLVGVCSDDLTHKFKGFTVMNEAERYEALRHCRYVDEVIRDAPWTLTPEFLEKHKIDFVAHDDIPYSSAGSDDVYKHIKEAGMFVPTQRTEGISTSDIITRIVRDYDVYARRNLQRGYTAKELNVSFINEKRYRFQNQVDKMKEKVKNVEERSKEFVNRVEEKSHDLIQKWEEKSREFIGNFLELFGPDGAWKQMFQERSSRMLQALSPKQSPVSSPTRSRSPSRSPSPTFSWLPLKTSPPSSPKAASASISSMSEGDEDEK
inactive: nilotinib -0.079 | [1] -0.003 | dasatinib 0 | [2] 0.022 | [3] -0.026 | quisinostat 0.039 | tipifarnib 0.047 | [4] -0.023 | [5] -0.008 | [6] 0.054 | [7] -0.03 | vorinostat 0.064 | silmitasertib -0.062 | [8] -0.027 | entospletinib 0.002

PRG4 (UniProt Q92954)
inactive: nilotinib -0.092 | [1] 0.196 | dasatinib -0.028 | [2] 0.196 | [3] 0.024 | quisinostat -0.285 | tipifarnib 0.17 | [4] 0.057 | [5] -0.09 | [8] -0.145

PRKAB2 (UniProt O43741)
inactive: nilotinib 0.033 | [1] 0.203 | dasatinib -0.049 | [2] 0.106 | [3] 0.042 | quisinostat -0.031 | tipifarnib -0.031 | [4] 0.14 | [5] 0.036 | [6] 0.023 | [7] -0.006 | vorinostat -0.009 | silmitasertib 0.111 | [8] 0.096 | entospletinib 0.013

PTK2B (UniProt Q14289)
inactive: nilotinib 0.011 | [1] 0.109 | dasatinib 0.041 | [2] 0.026 | [3] 0.059 | quisinostat -0.122 | tipifarnib -0.067 | [5] 0.072 | [6] -0.04 | [7] 0.016 | silmitasertib 0.021 | [8] -0.088 | entospletinib -0.002
active: [4] 0.377 | vorinostat -0.339

PIKFYVE (UniProt Q9Y2I7)
inactive: nilotinib 0.017 | [1] -0.017 | dasatinib -0.022 | [2] -0.015 | [3] 0.009 | quisinostat -0.014 | tipifarnib -0.035 | [4] 0.007 | [5] 0.027 | [6] -0.005 | [7] 0.031 | silmitasertib 0.03 | [8] -0.026 | entospletinib -0.014
active: vorinostat -0.476

PSTPIP2 (UniProt Q9H939)
active: vorinostat -0.312
inactive: nilotinib 0.029 | [1] 0.016 | dasatinib -0.056 | [2] 0.028 | [3] 0.023 | quisinostat -0.037 | tipifarnib -0.008 | [4] 0.008 | [5] -0.007 | [6] 0.007 | [7] 0.046 | silmitasertib 0.04 | [8] 0.017 | entospletinib -0.005

PPP1R8 (UniProt Q12972)
inactive: nilotinib 0.004 | [1] -0.011 | dasatinib 0.03 | [2] 0.034 | [3] 0.025 | quisinostat -0.023 | tipifarnib 0.013 | [4] -0.007 | [5] 0.01 | [6] -0.024 | [7] 0.02 | vorinostat 0.04 | silmitasertib -0.009 | [8] -0.017 | entospletinib 0.025

PRMT5 (UniProt O14744)
Sequence of UniProt O14744 (O14744 whole entry, looked up): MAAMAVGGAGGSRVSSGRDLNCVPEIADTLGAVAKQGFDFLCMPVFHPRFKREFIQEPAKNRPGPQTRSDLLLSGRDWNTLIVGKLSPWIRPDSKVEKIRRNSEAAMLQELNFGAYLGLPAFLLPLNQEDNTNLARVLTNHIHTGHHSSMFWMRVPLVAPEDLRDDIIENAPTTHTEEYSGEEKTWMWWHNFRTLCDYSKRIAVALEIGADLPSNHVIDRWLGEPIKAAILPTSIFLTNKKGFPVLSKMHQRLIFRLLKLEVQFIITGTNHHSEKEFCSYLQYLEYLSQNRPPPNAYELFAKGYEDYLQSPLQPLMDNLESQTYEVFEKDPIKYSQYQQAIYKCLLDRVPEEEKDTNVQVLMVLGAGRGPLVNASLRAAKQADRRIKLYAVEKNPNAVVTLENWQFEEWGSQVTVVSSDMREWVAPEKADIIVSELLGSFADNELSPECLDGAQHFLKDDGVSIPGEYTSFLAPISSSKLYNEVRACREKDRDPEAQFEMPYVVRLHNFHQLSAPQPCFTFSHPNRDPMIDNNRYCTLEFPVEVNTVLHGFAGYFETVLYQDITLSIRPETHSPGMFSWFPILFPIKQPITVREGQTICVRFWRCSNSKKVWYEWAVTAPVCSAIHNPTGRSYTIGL
inactive: nilotinib 0 | [1] 0.005 | dasatinib 0.094 | [2] -0.024 | [3] -0.028 | quisinostat -0.027 | tipifarnib 0 | [4] 0.035 | [5] -0.015 | [6] -0.019 | [7] 0.012 | vorinostat 0.013 | silmitasertib -0.037 | [8] 0.001 | entospletinib 0.013

PDF (UniProt Q9HBH1)
inactive: nilotinib 0.014 | [1] 0.002 | dasatinib -0.037 | [2] 0.02 | [3] 0.067 | quisinostat -0.064 | tipifarnib -0.012 | [4] 0.022 | [5] -0.034 | [6] 0.056 | [7] -0.095 | vorinostat -0.232 | silmitasertib 0.044 | [8] 0 | entospletinib -0.004

PIK3CD (UniProt O00329)
Sequence of UniProt O00329 (O00329 whole entry, looked up): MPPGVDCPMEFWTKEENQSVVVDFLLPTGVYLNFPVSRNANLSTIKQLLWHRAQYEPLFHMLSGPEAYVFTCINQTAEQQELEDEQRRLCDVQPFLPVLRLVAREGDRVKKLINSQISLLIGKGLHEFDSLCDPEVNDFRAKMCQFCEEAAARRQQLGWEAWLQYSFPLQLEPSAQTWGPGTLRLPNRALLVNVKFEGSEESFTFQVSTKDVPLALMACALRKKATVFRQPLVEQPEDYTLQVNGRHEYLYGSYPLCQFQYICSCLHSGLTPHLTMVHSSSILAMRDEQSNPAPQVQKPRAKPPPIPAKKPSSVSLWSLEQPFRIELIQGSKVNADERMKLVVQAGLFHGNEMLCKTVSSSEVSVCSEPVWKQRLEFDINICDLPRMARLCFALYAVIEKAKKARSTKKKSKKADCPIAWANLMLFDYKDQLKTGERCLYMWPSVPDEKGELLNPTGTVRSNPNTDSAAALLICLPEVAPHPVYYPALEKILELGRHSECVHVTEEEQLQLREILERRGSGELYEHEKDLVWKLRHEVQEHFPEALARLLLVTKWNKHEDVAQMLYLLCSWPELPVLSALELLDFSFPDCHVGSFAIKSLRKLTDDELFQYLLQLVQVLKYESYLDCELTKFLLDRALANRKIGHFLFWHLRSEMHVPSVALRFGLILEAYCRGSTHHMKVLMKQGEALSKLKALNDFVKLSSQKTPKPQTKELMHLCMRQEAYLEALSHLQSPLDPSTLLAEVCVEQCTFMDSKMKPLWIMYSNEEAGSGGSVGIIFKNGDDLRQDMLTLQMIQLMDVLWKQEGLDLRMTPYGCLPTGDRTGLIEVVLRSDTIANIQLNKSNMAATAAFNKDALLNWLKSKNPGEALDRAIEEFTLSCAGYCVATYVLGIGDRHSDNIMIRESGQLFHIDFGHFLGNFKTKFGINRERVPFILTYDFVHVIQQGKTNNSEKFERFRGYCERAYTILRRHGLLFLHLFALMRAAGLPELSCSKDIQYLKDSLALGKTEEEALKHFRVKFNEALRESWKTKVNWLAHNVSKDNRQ
inactive: nilotinib 0.059 | [1] 0.006 | [2] 0.122 | [3] 0.151 | quisinostat -0.091 | tipifarnib -0.053 | [4] 0.02 | [5] 0.001 | [6] 0.127 | [7] -0.059 | silmitasertib 0.223 | [8] -0.004
active: vorinostat -0.516

POM121C (UniProt A8CG34)
inactive: [5] 0.022 | [6] -0.09 | vorinostat 0.077 | silmitasertib -0.196

PPP2CA (UniProt E7ESG8)
inactive: nilotinib 0.025 | [1] -0.108 | [2] -0.232 | tipifarnib 0.356

POLR2M (UniProt Q6EEV4)
Sequence of UniProt Q6EEV4 (Q6EEV4 whole entry, looked up): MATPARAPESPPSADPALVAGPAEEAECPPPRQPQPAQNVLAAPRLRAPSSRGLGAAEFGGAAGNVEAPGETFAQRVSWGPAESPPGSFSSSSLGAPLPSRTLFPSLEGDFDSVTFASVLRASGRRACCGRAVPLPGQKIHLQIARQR
inactive: dasatinib 0.02 | [3] -0.2 | quisinostat 0.011 | [4] 0.032 | [5] -0.015 | [6] 0.076 | [7] 0.146 | vorinostat -0.019 | silmitasertib -0.069 | [8] 0.06 | entospletinib -0.022

PUF60 isoform 2 (UniProt Q9UHX1)
inactive: nilotinib -0.011 | [1] -0.027 | [2] 0.05 | quisinostat 0.013 | tipifarnib 0.023 | [4] 0.017 | [5] -0.016 | [6] -0.184 | [7] -0.061 | vorinostat 0.23 | silmitasertib 0.075 | [8] 0.026 | entospletinib 0.027

PNPLA4 (UniProt P41247)
Sequence of UniProt P41247 (P41247 whole entry, looked up): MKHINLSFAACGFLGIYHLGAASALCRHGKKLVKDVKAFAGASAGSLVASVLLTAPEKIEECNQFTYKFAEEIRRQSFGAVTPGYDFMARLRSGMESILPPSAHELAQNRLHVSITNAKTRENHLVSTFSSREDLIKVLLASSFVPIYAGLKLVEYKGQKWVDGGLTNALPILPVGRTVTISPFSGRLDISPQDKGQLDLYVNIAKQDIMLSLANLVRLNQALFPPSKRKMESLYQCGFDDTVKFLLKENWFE
inactive: dasatinib 0.099 | [3] 0.194 | quisinostat 0.048 | [4] 0.037 | [7] -0.012 | [8] -0.093 | entospletinib -0.046

PTK2 isoform 2 (UniProt Q05397)
inactive: dasatinib 0.014 | [3] 0.102 | [5] 0.034 | [6] -0.168 | vorinostat -0.056 | silmitasertib 0.046 | entospletinib 0.007

PREP (UniProt H0Y5Y0)
inactive: [5] -0.087

PPP2R3C (UniProt Q969Q6)
Sequence of UniProt Q969Q6 (Q969Q6 whole entry, looked up): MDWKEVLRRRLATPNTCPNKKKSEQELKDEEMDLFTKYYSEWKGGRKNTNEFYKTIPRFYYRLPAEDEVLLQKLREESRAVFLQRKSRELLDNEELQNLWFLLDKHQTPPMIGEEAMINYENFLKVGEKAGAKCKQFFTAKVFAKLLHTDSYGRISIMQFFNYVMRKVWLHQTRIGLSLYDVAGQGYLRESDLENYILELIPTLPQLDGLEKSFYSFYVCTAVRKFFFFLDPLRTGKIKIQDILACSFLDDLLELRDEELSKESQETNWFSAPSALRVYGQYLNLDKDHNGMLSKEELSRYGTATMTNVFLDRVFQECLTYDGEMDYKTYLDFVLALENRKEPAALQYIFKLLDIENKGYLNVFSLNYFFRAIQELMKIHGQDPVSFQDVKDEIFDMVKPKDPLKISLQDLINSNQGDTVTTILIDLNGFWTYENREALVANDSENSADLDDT
inactive: nilotinib -0.139 | [1] 0.057 | dasatinib -0.061 | [2] -0.13 | [3] -0.009 | tipifarnib 0.057 | [5] 0.038 | [6] 0.062 | [7] -0.019 | vorinostat -0.362 | silmitasertib 0.086 | entospletinib 0.074

PRR4 (UniProt Q16378)
Sequence of UniProt Q16378 (Q16378 whole entry, looked up): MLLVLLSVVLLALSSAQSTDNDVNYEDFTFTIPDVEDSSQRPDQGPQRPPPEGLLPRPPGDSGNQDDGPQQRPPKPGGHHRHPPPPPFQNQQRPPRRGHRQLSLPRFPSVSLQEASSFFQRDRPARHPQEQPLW
inactive: nilotinib 0.047 | [1] -0.145 | [2] -0.027 | tipifarnib 0.05 | [5] 0.032 | [6] 0.012 | [7] 0.009 | vorinostat 0.229 | silmitasertib -0.176 | entospletinib 0.302

PFN1 (UniProt I3L3D5)
inactive: nilotinib -0.009 | [1] -0.088 | [2] 0.108 | tipifarnib 0.006 | [5] 0.04 | entospletinib -0.194
